According to ChEMBL document CHEMBL1961873, “Compounds: GSK PKIS; Assays: Nanosyn kinase panel” (2012):

Tests used:
[1] = biological target: Tyrosine-protein kinase SYK (Homo sapiens) (UniProt P43405); conditions: at 1 µM
[2] = biological target: T1, Tyrosine-protein kinase Tec (Homo sapiens) (UniProt P42680); conditions: at 0.1 µM
T1 sequence (whole entry): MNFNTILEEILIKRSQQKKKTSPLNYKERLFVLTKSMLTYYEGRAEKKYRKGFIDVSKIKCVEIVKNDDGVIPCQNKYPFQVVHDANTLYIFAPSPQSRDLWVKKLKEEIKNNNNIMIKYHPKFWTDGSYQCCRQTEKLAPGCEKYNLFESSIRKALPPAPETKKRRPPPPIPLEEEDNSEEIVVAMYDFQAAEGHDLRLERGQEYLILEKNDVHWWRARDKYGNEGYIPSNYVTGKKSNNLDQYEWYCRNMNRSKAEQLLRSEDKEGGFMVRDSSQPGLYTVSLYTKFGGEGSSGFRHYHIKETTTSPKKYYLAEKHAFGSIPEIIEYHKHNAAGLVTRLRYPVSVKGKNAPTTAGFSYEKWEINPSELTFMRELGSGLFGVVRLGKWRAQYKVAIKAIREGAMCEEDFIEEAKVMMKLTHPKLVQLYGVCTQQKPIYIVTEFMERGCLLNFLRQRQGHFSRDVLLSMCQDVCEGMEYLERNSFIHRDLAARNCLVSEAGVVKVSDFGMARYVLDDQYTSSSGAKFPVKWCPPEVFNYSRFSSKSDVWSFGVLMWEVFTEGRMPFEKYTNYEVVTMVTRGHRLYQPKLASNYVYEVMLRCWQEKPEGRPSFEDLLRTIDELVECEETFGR

[3] = biological target: T1, Tyrosine-protein kinase Tec (Homo sapiens); conditions: at 1 µM
[4] = biological target: Angiopoietin-1 receptor (Homo sapiens) (UniProt Q02763); conditions: at 0.1 µM
[5] = biological target: Angiopoietin-1 receptor (Homo sapiens) (UniProt Q02763); conditions: at 1 µM
[6] = biological target: T2, Non-receptor tyrosine-protein kinase TNK1 (Homo sapiens) (UniProt Q13470); conditions: at 0.1 µM
T2 sequence (whole entry): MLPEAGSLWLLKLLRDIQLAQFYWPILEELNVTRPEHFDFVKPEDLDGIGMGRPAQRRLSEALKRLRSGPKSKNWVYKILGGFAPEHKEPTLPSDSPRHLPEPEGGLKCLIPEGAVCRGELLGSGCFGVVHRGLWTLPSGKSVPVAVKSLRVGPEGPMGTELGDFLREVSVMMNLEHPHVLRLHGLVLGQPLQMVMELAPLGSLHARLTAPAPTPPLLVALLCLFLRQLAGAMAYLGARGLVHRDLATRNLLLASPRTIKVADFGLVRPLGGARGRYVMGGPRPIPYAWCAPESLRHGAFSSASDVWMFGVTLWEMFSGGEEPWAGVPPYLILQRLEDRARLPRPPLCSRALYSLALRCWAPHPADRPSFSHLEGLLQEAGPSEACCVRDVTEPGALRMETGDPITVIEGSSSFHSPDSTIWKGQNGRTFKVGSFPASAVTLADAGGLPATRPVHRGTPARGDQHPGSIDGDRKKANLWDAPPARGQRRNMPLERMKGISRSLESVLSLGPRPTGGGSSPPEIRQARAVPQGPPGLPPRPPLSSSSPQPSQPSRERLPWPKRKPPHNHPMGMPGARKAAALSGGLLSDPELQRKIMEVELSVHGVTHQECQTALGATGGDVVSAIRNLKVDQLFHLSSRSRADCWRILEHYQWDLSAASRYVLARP

[7] = biological target: T2, Non-receptor tyrosine-protein kinase TNK1 (Homo sapiens); conditions: at 1 µM
[8] = biological target: Activated CDC42 kinase 1 (Homo sapiens) (UniProt Q07912); conditions: at 0.1 µM
[9] = biological target: Activated CDC42 kinase 1 (Homo sapiens) (UniProt Q07912); conditions: at 1 µM
[10] = biological target: High affinity nerve growth factor receptor (Homo sapiens) (UniProt P04629); conditions: at 0.1 µM
[11] = biological target: High affinity nerve growth factor receptor (Homo sapiens) (UniProt P04629); conditions: at 1 µM
[12] = biological target: BDNF/NT-3 growth factors receptor (Homo sapiens) (UniProt Q16620); conditions: at 0.1 µM
[13] = biological target: BDNF/NT-3 growth factors receptor (Homo sapiens) (UniProt Q16620); conditions: at 1 µM
[14] = biological target: NT-3 growth factor receptor (Homo sapiens) (UniProt Q16288); conditions: at 0.1 µM
[15] = biological target: NT-3 growth factor receptor (Homo sapiens) (UniProt Q16288); conditions: at 1 µM
[16] = biological target: T3, Tyrosine-protein kinase TXK (Homo sapiens) (UniProt P42681); conditions: at 0.1 µM
T3 sequence (whole entry): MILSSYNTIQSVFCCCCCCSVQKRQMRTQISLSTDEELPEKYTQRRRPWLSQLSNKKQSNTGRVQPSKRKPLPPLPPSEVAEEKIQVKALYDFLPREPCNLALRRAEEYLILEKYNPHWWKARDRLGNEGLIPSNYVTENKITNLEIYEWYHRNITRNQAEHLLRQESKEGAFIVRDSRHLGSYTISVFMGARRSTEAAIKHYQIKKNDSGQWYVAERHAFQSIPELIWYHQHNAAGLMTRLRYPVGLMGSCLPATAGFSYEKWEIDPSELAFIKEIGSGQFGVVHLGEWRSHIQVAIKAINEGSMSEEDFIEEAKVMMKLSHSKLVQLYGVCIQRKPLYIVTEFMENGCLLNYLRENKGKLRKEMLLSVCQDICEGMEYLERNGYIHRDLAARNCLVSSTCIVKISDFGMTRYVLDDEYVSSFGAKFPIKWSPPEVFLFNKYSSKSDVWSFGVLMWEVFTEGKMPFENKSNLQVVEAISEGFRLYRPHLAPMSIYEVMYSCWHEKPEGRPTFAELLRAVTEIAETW

[17] = biological target: T3, Tyrosine-protein kinase TXK (Homo sapiens); conditions: at 1 µM
[18] = biological target: Non-receptor tyrosine-protein kinase TYK2 (Homo sapiens) (UniProt P29597); conditions: at 0.1 µM;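 further: each value is a mean of the inhibition readings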
[19] = biological target: T4, Dual specificity protein kinase TTK (Homo sapiens) (UniProt P33981); conditions: at 1 µM;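 further: reported figures are mean TTK inhibition at 1 µM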
T4 sequence (whole entry): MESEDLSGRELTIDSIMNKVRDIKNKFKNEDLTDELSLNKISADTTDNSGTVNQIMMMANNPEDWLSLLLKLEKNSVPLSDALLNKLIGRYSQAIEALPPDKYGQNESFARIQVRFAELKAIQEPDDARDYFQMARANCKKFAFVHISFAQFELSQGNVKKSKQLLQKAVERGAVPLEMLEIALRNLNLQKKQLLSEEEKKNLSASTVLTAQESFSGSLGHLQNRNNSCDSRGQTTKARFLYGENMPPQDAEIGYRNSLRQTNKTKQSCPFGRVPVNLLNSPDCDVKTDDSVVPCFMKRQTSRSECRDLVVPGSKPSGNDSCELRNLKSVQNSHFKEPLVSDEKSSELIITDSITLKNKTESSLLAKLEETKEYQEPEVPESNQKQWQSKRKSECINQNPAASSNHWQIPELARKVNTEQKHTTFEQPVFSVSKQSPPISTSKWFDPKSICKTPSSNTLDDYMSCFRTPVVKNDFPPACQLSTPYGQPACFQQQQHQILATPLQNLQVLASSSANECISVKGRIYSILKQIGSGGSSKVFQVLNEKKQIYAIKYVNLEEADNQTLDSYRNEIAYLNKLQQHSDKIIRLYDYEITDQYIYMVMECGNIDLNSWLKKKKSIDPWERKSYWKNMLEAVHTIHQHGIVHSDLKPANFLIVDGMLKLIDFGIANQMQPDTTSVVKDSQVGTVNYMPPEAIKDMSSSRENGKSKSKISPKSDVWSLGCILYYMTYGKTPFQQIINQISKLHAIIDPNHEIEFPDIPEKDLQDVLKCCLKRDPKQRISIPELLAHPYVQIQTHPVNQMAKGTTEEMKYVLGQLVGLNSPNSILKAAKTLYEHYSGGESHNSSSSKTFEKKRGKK

[20] = biological target: T5, Aurora kinase A (Homo sapiens) (UniProt O14965); conditions: at 0.1 µM;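 further: each reported value is a mean percent inhibition of Aurora-A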
T5 sequence (whole entry): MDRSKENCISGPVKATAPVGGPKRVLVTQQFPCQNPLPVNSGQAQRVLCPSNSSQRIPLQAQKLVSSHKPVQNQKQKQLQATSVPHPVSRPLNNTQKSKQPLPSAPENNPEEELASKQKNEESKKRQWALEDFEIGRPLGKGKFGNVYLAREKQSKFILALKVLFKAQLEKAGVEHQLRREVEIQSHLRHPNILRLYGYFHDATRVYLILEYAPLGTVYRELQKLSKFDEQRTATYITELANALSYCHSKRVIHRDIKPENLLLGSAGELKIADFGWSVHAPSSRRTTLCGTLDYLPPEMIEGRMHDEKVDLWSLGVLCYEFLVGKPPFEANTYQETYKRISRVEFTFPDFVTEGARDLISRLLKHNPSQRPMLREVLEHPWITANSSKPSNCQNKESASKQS

Chain of Non-receptor tyrosine-protein kinase TYK2 (Homo sapiens) (P29597 whole entry): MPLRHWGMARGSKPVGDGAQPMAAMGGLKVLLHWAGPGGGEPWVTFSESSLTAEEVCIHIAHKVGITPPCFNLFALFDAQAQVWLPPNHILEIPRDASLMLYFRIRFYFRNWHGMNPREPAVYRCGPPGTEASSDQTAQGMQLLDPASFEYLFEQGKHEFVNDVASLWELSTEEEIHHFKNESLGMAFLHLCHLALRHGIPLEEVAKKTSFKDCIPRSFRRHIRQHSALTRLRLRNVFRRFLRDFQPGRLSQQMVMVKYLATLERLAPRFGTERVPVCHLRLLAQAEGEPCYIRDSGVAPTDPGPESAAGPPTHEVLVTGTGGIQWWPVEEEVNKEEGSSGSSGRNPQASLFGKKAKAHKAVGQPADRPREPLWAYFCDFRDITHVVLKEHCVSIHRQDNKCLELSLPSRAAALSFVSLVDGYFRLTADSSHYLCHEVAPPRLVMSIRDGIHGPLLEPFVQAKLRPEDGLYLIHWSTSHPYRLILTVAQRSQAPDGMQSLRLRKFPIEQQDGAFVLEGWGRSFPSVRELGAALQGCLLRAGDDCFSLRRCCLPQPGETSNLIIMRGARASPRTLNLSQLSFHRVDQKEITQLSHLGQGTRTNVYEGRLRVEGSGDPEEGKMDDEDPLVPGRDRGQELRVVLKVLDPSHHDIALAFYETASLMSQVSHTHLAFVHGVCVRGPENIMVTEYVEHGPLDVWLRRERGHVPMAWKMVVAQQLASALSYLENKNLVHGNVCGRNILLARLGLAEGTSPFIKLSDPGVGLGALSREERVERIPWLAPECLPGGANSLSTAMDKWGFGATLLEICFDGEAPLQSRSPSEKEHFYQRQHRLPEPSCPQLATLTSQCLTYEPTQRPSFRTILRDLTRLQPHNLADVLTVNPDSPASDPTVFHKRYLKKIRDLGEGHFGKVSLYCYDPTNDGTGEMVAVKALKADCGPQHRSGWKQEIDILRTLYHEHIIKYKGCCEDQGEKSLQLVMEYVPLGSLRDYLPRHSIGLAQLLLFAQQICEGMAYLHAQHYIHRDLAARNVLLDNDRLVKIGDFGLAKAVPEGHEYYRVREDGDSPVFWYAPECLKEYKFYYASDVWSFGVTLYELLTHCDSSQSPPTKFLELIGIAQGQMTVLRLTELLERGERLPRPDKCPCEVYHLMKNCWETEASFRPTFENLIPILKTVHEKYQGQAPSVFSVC
Chain of NT-3 growth factor receptor (Homo sapiens) (Q16288 32-839 limits assumed): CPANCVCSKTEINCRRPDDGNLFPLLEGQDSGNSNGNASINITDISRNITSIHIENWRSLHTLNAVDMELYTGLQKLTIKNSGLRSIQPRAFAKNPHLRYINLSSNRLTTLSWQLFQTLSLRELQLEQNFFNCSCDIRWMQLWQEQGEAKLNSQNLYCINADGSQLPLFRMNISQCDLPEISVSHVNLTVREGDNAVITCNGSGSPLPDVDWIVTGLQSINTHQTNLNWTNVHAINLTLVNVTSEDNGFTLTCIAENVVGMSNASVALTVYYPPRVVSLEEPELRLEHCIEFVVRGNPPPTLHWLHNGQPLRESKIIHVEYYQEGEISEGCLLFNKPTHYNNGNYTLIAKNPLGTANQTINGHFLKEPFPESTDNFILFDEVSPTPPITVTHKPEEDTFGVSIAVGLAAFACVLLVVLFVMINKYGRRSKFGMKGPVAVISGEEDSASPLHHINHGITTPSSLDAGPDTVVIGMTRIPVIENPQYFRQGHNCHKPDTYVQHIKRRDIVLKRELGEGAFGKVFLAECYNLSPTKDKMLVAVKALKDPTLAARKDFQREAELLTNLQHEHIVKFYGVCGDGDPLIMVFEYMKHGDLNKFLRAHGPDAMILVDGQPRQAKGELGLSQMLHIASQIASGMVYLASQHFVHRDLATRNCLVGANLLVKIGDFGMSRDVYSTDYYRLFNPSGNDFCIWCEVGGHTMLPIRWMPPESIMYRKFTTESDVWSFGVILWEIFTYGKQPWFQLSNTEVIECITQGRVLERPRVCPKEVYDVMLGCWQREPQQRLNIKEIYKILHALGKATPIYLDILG
Chain of Angiopoietin-1 receptor (Homo sapiens) (Q02763 whole entry): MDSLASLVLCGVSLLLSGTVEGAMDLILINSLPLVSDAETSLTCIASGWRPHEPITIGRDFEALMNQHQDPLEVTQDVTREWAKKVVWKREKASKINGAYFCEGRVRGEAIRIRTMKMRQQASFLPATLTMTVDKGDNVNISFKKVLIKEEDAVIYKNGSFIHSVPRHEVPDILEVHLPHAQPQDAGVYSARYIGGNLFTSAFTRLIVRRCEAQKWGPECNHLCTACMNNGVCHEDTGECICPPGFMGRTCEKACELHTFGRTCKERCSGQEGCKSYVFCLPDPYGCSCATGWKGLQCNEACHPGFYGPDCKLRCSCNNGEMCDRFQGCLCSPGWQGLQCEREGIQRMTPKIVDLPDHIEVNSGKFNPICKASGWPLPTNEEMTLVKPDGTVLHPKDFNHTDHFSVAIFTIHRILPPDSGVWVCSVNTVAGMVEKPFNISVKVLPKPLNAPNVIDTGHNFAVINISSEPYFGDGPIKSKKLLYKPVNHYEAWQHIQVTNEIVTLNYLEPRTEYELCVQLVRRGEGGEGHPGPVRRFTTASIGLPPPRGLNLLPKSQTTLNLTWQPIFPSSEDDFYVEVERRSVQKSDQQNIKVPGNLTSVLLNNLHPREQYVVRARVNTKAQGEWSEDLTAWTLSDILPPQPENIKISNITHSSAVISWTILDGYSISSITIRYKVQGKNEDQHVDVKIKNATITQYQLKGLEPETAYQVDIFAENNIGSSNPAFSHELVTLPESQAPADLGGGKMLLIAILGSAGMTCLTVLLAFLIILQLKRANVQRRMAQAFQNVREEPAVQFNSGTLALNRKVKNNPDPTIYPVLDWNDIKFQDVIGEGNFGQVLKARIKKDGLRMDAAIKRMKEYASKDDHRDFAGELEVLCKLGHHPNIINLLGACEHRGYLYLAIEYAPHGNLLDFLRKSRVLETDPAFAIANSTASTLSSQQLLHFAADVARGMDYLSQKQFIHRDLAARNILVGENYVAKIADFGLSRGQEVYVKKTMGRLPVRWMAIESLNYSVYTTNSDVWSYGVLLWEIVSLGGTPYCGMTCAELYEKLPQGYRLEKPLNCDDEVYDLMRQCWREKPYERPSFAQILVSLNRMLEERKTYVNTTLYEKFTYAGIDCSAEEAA
Chain of BDNF/NT-3 growth factors receptor (Homo sapiens) (Q16620 32-822 limits assumed): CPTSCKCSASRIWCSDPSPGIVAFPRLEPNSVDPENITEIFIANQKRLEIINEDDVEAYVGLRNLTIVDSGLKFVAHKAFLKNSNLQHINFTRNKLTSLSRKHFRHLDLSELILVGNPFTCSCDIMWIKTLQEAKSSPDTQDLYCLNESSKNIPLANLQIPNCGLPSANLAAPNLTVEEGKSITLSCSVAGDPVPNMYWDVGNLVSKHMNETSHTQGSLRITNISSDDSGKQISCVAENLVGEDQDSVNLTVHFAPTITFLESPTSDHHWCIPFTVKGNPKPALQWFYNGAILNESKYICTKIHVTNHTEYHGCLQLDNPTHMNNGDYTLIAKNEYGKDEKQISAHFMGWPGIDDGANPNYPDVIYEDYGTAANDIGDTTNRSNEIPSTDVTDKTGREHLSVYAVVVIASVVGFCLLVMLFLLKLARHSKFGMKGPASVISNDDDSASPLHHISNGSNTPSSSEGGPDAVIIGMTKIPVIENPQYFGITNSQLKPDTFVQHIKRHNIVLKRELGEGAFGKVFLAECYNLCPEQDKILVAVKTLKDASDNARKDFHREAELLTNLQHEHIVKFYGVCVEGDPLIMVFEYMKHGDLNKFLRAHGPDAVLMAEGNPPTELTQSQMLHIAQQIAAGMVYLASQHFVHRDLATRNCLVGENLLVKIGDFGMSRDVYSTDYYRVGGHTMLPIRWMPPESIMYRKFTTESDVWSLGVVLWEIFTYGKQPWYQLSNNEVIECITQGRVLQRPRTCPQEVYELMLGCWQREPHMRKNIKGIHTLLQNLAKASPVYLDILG
Chain of Activated CDC42 kinase 1 (Homo sapiens) (Q07912 whole entry, looked up): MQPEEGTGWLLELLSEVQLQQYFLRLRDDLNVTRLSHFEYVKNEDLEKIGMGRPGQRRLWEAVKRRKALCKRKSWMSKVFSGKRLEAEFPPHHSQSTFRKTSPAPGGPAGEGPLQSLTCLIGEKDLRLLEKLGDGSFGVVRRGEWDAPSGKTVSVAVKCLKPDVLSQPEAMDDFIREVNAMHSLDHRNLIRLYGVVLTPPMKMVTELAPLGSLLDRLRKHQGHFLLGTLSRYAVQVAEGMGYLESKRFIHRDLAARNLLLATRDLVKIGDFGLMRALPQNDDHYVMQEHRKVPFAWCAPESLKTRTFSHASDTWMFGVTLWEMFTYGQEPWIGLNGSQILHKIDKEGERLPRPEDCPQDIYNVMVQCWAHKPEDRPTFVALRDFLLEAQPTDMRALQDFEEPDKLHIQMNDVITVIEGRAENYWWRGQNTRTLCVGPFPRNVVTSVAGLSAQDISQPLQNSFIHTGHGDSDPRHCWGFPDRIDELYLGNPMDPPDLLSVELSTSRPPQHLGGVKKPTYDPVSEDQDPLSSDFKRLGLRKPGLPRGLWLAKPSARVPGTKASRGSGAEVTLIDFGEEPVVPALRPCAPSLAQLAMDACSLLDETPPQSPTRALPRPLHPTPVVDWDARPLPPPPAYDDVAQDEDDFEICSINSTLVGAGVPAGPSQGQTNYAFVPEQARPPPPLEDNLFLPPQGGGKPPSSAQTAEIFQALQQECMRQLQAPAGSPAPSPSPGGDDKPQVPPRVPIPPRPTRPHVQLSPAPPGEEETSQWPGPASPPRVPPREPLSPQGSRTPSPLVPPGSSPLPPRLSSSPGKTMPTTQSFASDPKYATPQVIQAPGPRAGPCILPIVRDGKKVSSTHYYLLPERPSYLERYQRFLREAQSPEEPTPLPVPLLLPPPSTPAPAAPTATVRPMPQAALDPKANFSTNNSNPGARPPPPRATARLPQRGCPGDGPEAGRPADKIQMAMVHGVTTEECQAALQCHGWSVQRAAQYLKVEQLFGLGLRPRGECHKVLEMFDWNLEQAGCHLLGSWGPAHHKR

SMILES | inhibition [1] [%] | inhibition [2] [%] | inhibition [3] [%] | inhibition [4] [%] | inhibition [5] [%] | inhibition [6] [%] | inhibition [7] [%] | inhibition [8] [%] | inhibition [9] [%] | inhibition [10] [%] | inhibition [11] [%] | inhibition [12] [%] | inhibition [13] [%] | inhibition [14] [%] | inhibition [15] [%] | inhibition [16] [%] | inhibition [17] [%] | inhibition [18] [%] | inhibition [19] [%] | inhibition [20] [%]
COc1cc(/C=N/Nc2ncnc3c2cnn3C(C)C)ccc1O | 35.4 | 3.27 | 13.6 | 0.88 | 12.2 | 1.37 | 7.79 | 0.51 | 5.5 | 1.66 | 8.39 | 4.28 | 31.4 | 3.32 | 29.1 | 3.5 | 14.1 | 0.13 | 2.81 | 3.73
Nc1ccc(C#Cc2cncnc2Nc2ccc(OCc3cccc(F)c3)c(Cl)c2)cc1 | -2.35 | -0.48 | 3.77 | 1.84 | 3.47 | -0.01 |  | 1.62 | 1.81 | 4.31 | 0.62 | 1.89 | 1.57 | 2.2 | 1.81 | -1.58 | 2.93 | 0.67 | 6.25 | 2.18
NS(=O)(=O)c1cccc(-c2cc3ccncc3cc2OCc2ccccc2)c1 | -1.17 | 5.34 | 8.79 | 4.31 | 7.65 | 1.24 | 4.7 | 0.71 | 1.65 | 1.41 | 5.54 | 2.94 | 6.23 | 1.81 | 6.72 | 4.1 | 10.2 | -2.99 | 11.2 | 3.18
CS(=O)(=O)CCNCc1nc(-c2ccc3ncnc(Nc4ccc(OCc5cccc(C(F)(F)F)c5)cc4)c3c2)cs1 | 2.72 | 4.74 | 5.07 | 5.84 | 6.51 | 0.85 | 2.82 | 0.72 | 3.3 | 0.13 | 5.08 | 2.33 | 12.1 | 1.39 | 7.81 | 6.88 | 5.83 | -3.62 | 2.16 | 3.8
CN(c1ccc(NC(=O)Nc2ccc(OC(F)(F)F)cc2)cc1)c1ccnc(Nc2cccc(S(N)(=O)=O)c2)n1 |  | 0.44 | 7.04 | 36 | 79.2 | 21.4 | 82.2 | 0.67 | 4.69 | 30 | 90.5 | 34.7 | 82.6 | 30.1 | 87.1 | -0.18 | 8.63 | -1.91 | 6.4 | 7.93
